CYP2C19 inh – blocks human cytochrome P450 2C19. P33261. inhibition, % at 5 µM. CYP2C19 Supersomes, luciferin-H EGE luminescence, 30 min. 96,000 tested, 21% active;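 active means CYP2C19 inhibition above a set limit at 5 µM in the primary screen, cut at about 50% in these data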;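 further: plate controls were negative control wells for no effect and 2.5 mM tranylcypromine positive control for full effect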
CYP2C19 activ – increases human CYP2C19 enzyme activity; P33261; recombinant CYP2C19, luciferin-H EGE luminescence; stronger effect = higher value; 0 = fully inhibited enzyme, 1 = untreated enzyme; activation factor at 5 µM; 96,000 tested, under 10 active;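 active means activation factor of at least 2 at 5 µM in the primary screen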;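 further: 0 = wells with 2.5 mM tranylcypromine and 1 = vehicle-only wells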
Cav32 inh – human Cav3.2 channel inhibition, primary screen | B-score at 10 µM | 100,000 tested, 4% active | Cav3.2-expressing cells, Fluo-4 calcium fluorescence FDSS; stronger effect = lower value | O95180;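 active means single-dose well whose peak fluorescence ratio is a statistical outlier from its plate by either plate-standardised score or position-corrected B-score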
CYP2C9 inhib – blocks human cytochrome P450 2C9 | CYP2C9 Supersomes, luciferin-H conversion, luminescence | inhibition, % at 5 µM | 96,000 tested, 20% active | AID 777;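 active means blocking of liver enzyme CYP2C9 beyond about 50% at 5 µM, limit read from the data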
Target sequence (P11712 whole entry, looked up): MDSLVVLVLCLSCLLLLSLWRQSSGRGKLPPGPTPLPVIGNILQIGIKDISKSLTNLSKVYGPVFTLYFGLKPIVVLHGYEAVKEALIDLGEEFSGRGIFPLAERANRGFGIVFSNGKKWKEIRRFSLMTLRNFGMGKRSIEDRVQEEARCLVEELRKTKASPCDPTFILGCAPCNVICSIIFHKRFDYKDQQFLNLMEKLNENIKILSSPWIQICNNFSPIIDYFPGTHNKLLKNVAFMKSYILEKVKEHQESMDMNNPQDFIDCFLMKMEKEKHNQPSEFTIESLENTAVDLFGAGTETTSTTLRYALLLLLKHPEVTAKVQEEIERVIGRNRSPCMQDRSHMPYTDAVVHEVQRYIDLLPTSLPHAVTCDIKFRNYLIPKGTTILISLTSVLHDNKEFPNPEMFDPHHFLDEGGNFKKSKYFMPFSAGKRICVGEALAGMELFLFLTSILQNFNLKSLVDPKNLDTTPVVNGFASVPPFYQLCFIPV
Pyk2 oligo antag – Pyk2 (human) oligomerization antagonism. Q14289. Q293 cells, Pyk2 FERM NanoBiT luminescence; stronger effect = lower value. z-score (the deposit names both 25 µM and 10 µM). 99,000 tested, 0.83% active;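 active means Z-score of -3 or lower, scaled per plate to the spread of control and sample wells; inactive means z-score above -3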;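 further: negative z-score means lost luminescence so less FERM oligomerization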
CYP2C9 activ – activators of human CYP2C9; recombinant CYP2C9, luciferin-H conversion, luminescence; stronger effect = higher value; factor 1 = untreated enzyme, 0 = blocked; P11712; activation factor at 5 µM; 96,000 tested, 1.4% active; AID 1024;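 active means activation factor of 2 or more for CYP2C9 at a 5 µM dose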;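 further: 0 = sulfaphenazole-blocked wells and 1 = vehicle-only wells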
The depositor's hits bear a star; x = no result given. In the library only some 27% were active in any assay of this set; here they are far more common.

SMILES | CYP2C19 inh | CYP2C19 activ | Cav32 inh | CYP2C9 inhib | Pyk2 oligo antag | CYP2C9 activ
C#CCNC(=O)C1=C[C@H](c2ccc(Br)cc2)C[C@H](OCc2ccc(CO)cc2)O1 | x | x | -0.12 | x | x | x
O=S(=O)(c1ccc(Cl)cc1)N1CCn2c1nc1ccccc12 | 30 | 0.7 | 0.13 | -4 | -0.7 | 1
COc1ccc(CCNC(=O)c2cccnc2)cc1OC | 45 | 0.6 | 0.79 | -13 | 1.1 | 1.1
COc1ccccc1OCc1ccc(C(=O)OCC2CCCO2)o1 (stereo not drawn) | 76* | 0.2 | 0.18 | -16 | 0.37 | 1.2
CCOCC(=O)N1CCN(c2ccc(F)cc2)CC1 | 19 | 0.8 | -0.87 | 3 | -0.9 | 1
COc1ccccc1NC(=O)c1ccc(NS(=O)(=O)c2c(C)noc2C)cc1 | 4 | 1 | -0.47 | -44 | -0.97 | 1.4
COC(=O)Cn1cnc2c1c(=O)n(C)c(=O)n2C | x | x | 1.1 | x | 0.62 | x
COc1ccc(C2C(C#N)=C(/N=C/N3CCN(C)CC3)OC3=C2C(=O)CC(C)(C)C3)cc1OC (stereo not drawn) | 31 | 0.7 | 0.2 | 33 | 0.42 | 0.7
O=C(Nc1ccccc1N(C(=O)c1ccco1)S(=O)(=O)c1cccs1)c1ccco1 | 29 | 0.7 | -0.29 | 75* | -0.84 | 0.3
O=C(NCc1ccc2c(c1)OCO2)c1cc(-c2ccccc2)on1 | 4 | 1 | -4.6* | -16 | 0.46 | 1.2
CCCCOc1ccc(S(=O)(=O)n2c(C)nc3ccccc32)cc1 | 39 | 0.6 | -2.3 | 67* | 0.68 | 0.3
CCNc1ccc(C(=O)OCC)cc1NC(=O)c1cc(S(=O)(=O)N2CCOCC2)ccc1C | 88* | 0.1 | 0.23 | 54* | -0.81 | 0.5
CN(C)S(=O)(=O)c1ccc(NC(=O)CN2CCN(C(c3ccccc3)c3ccccc3)CC2)cc1 | -4 | 1 | -0.65 | 3 | -0.85 | 1
CC(C)c1nc2sc3c(NCc4ccccc4)ncnc3c2c2c1COC(C)(C)C2 | -10 | 1.1 | 0.27 | -4 | -1.3 | 1
CCOC(=O)c1ccc(NC2c3ccccc3C(=O)N2c2cccnc2)cc1 (stereo not drawn) | 88* | 0.1 | -2.1 | 75* | x | 0.2
CCCCCCn1c(-c2ccco2)nc2oc3cc(OC)ccc3c(=O)c2c1=O | 93* | 0.1 | 0.7 | 90* | -0.52 | 0.1
Cc1cc(C)cc(N(C(=O)C(F)(F)F)C(C(=O)NC2CCCCC2)c2cccs2)c1 (stereo not drawn) | 9 | 0.9 | -0.053 | 16 | 0.3 | 0.8
CCN(Cc1ccccc1)C(=O)CC1Oc2ccccc2NC1=O (stereo not drawn) | 88* | 0.1 | -0.019 | -67 | x | 1.7
Cc1ccc(N(CC(=O)NCc2cccnc2)S(C)(=O)=O)cc1C | 84* | 0.2 | 0.037 | 26 | -0.62 | 0.7
Cc1cc(C(C)(C)C)oc1C(=O)N(CC(=O)NC1CCCC1)c1c(C)cccc1C | 42 | 0.6 | -1.6* | 33 | -1.3 | 0.7
COc1cc2c3nnc(-c4ccc(F)cc4)c-3cn(Cc3ccc(C)cc3)c2cc1OC | -9 | 1.1 | -5.8* | 30 | x | 0.7
O=C(O)C(=O)Cc1c[nH]c2ccccc12 | x | x | 0.66 | x | x | x
CC(C)C(=O)Nc1cccc(-c2cn3ccsc3n2)c1 | -3 | 1 | -0.18 | 7 | -0.23 | 0.9
Cc1cc(NC(=O)c2ccccc2F)n(-c2nc3ccccc3[nH]2)n1 | 24 | 0.8 | -0.19 | 28 | -2.1 | 0.7
Cc1sc2nc3c(C(=O)N4CCN(c5ccccn5)CC4)cccn3c(=O)c2c1C | 9 | 0.9 | 0.79 | 29 | x | 0.7
SMILES | CYP2C19 inh | CYP2C19 activ | Cav32 inh | CYP2C9 inhib | Pyk2 oligo antag | CYP2C9 activ
COc1ccc(CN(C(=O)Cc2cccs2)C(C(=O)NC2CCCC2)c2ccncc2)cc1 (stereo not drawn) | 80* | 0.2 | -3.3 | 67* | -0.16 | 0.3
O=[N+]([O-])c1ccc(N2CCN(c3ccc(Cl)nn3)CC2)c(Cl)c1 | -8 | 1.1 | x | 36 | -0.23 | 0.6
O=c1[nH]c(N2CCOCC2)nc2c1CCCC2 | -1 | 1 | 0.59 | -11 | 1.3 | 1.1
COc1ccc(-c2csc(NC(=O)CCn3cnc4ccccc4c3=O)n2)cc1OC | 85* | 0.1 | -1.9 | 66* | -2.3 | 0.3
C=CCn1c(-c2csc(-c3ccc(Cl)cc3)n2)n[nH]c1=S | 81* | 0.2 | -0.15 | 8 | 0.04 | 0.9
Cc1ccc(NC(=O)CNc2cccc(C)c2C)c(C)c1 | 64* | 0.4 | -2.2 | 52* | 0.91 | 0.5
O=C(CSc1ncn[nH]1)Nc1ccccc1Sc1ccccc1 | 87* | 0.1 | 0.48 | 45 | 0.69 | 0.5
CCC1(C)Cc2c(sc(NC(=O)CCC(=O)O)c2C#N)CO1 (stereo not drawn) | -8 | 1.1 | x | 0 | 0.58 | 1
CC(C)C(=O)c1cn(CC(=O)NCc2ccco2)c2ccccc12 | x | x | 1.3 | x | 0.2 | x
Cn1cnnc1SCC(=O)c1ccc2c(c1)OCO2 | 0 | 1 | x | -27 | -0.01 | 1.3
CCCCNC(=O)c1onc(CSc2ccccn2)c1C(=O)NCCCC | x | x | -1.9 | x | x | x
CCOC(=O)C(Cc1ccccc1)C(=O)Nc1nccs1 (stereo not drawn) | 25 | 0.8 | -0.15 | 36 | 0.18 | 0.6
CC(C)CN(CC(C)C)C(=O)C12CCC(C)(C(=O)O1)C2(C)C (stereo not drawn) | x | x | -0.39 | x | -0.3 | x
COc1ccccc1N1CCN(C(CNC(=O)c2ccc3c(c2)OCO3)c2cccnc2)CC1 (stereo not drawn) | 27 | 0.7 | 0.76 | 39 | 4 | 0.6
CCOC(=O)/C(C#N)=C1/C=CN(Cc2ccccc2)C=N1 | 68* | 0.3 | 0.35 | 57* | 0.51 | 0.4
COc1cc(OC)cc(C(=O)NC(=S)NCc2ccco2)c1 | -5 | 1.1 | 0.013 | 33 | 0.26 | 0.7
c1ccc(CSc2nnc(-c3ccncc3)o2)cc1 | 97* | 0 | 0.36 | 93* | -0.24 | 0.1
O=C(CCCOc1ccc(Cl)cc1)N1CCOCC1 | 87* | 0.1 | 0.42 | 1 | 0.75 | 1
Cc1ccc(-c2nn(-c3ccccc3)c3[nH]c(=O)c(CNCc4ccccc4)cc23)cc1 | x | x | -3.6* | x | -0.06 | x
COC(=O)CNC(=O)COC(=O)c1cc(F)c(F)cc1Cl | 4 | 1 | 0.77 | -4 | 0.57 | 1
CCN=C1SC(CC(=O)Nc2sc3c(c2C#N)CCCC3)C(=O)N1CC (stereo not drawn) | 20 | 0.8 | 0.026 | 53* | 0.05 | 0.5
CCCCCCCCNc1ncnc2ccccc12 | 79* | 0.2 | -2.4 | 82* | -0.26 | 0.2
CC(C)NC(=O)CSCc1c(Cl)cccc1Cl | 42 | 0.6 | 0.36 | 21 | 0.28 | 0.8
Cc1ccc(Cn2c(-c3nonc3N)nc3ccccc32)cc1 | 22 | 0.8 | -0.61 | 31 | -0.27 | 0.7
COc1ccccc1N(CC(O)CN1C(=O)NC(C)(C)C1=O)S(=O)(=O)c1ccc(C)cc1 (stereo not drawn) | 94* | 0.1 | 0.73 | 60* | 0.83 | 0.4
COc1ccc(NC(=O)c2ccc(Br)o2)c([N+](=O)[O-])c1 | 5 | 0.9 | 0.85 | -6 | -0.59 | 1.1

Screening results as filed in PubChem BioAssay.
